# Compounds without any hit were thinned out: in the full panel of roughly 83,000, 20% have a hit.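 Single-concentration screen, 48 h exposure, 96-well plates. Endpoint: percent growth. Below 10 = active.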 Calls of active or inactive are those of the source.
# Tested on: UO-31 renal
# Experiment: NCI-60 one-dose screen, 48 h (100 = growth as untreated, 0 = no growth, -100 = all killed)
# Conditions: 10 µM unless noted
row,Structure (SMILES),growth
1,Fc1ccc(C2=NN(c3ccccc3)C(c3sc(N(CCCl)CCCl)nc3Cl)C2)cc1 (configuration not stated),67.6% (inactive)
2,CC[C@H](C)[C@H](NC(=O)Nc1ccccc1)C(=O)N(C)[C@H](C[C@@H](OC(C)=O)c1nc(C(=O)N[C@@H](Cc2ccccc2)C[C@H](C)C(=O)OC)cs1)C(C)C,26.7% (inactive)
3,c1ccc(CCN2CCCCC2Cc2ccccc2)cc1 (configuration not stated),74.7% (inactive)
4,CC(=O)O[C@H]1CCC2(C)C(=CCC3C2CCC2(C)/C(=N/OC(=O)c4ccc(N(CCCl)CCCl)cc4)CCC32)C1 (some centres not stated),-11.9% (active)
5,O=C(N/N=C/c1ccc(N(CCCl)CCCl)cc1)c1cc(=O)[nH]c(=O)[nH]1,71.7% (inactive)
6,O=[As]c1ccc(C(=O)c2ccc(Oc3ccccc3)cc2)cc1 (configuration not stated),-84.6% (active)
7,O=[N+]([O-])c1cc([N+](=O)[O-])c(Cl)c(Cl)c1Cl,-63.2% (active)
8,Cc1cc(NC(=O)NCCOc2ccc(N3C(N)=NC(N)=NC3(C)C)cc2Cl)ccc1S(=O)(=O)F,81.6% (inactive)
9,COc1ccc2c(c1)NC1=C(C(=O)OC1)C2c1cc(OC)c(OC)c(OC)c1 (configuration not stated),47.2% (inactive)
10,C=CCc1ccc(OC(=O)Cc2ccccc2)c(OC)c1,77.1% (inactive)
11,CC(C)(O)/C=C/C(=O)[C@](C)(O)[C@H]1[C@H](O)C[C@@]2(C)[C@@H]3CC=C4[C@@H](C=C(O)C(=O)C4(C)C)[C@]3(C)C(=O)C[C@]12C,-54.6% (active)
12,C[C@]12CCc3sc(-c4ccc(Cl)cc4)nc3C1=CC[C@@H]1[C@@H]2CC[C@]2(C)C(=O)CC[C@@H]12,47.3% (inactive)
